Test results taken from PubChem BioAssay (NCATS).
Results filed as inconclusive are left out. A number with no mark means an inactive call. The call rests on the fitted dose curve; in most records, active means well fitted cell-killing curve with a large enough effect; inconclusive means small, poorly fitted or top-dose-only effect; inactive means flat fitted curve, though single readings scatter. *1 amine or outer side, *2 acyl side, *3 side chain or, on linkers, in order; H or OH if unused. Where a SMILES comes first, the peptide text is derived from it. Bridges are numbered along the chain shown (N, C = ends). [ ]: non-standard residue; d: D form. The star is where a group is joined. X5 = NC1=N[C@@H]([C@H](N[*:1])C(=O)[*:2])C[C@H](O)N1; ΔAla(Z-3-ureido) = NC(=O)N/C=C(\N)C(=O)O; β3hOrn = NCCC[C@H](N)CC(=O)*; Dap = NC[C@H](N)C(=O)O

test: qHTS assay to identify small molecule inhibitors of chordoma cells - UCH-2 (AID 1259356); conditions: UCH-2 chordoma viability, CellTiter-Glo ATP luminescence, 48 h; series mostly up to 46.1 µM; activity change, negative = inhibition: at the top concentration
On the % scale 0 is the no-effect control and ±100 the full control effect.

| SMILES | activity change, negative = inhibition |
| --- | --- |
| FC(F)(F)C(F)(F)C(F)(F)C(F)(F)C(F)(F)F | 7.5% |
| Nc1nc(=O)n([C@@H]2CS[C@H](CO)O2)cc1F | -3.28% |
| OC[C@H]1OC([S-])[C@H](O)[C@@H](O)[C@@H]1O.[Au+] (some centres not stated) | 9.24% |
| Cc1cccc(C)c1NC(=O)C1CCCCN1C (configuration not stated) | -1.46% |
| O=C(O)COc1ccccc1/C=N/NC(=O)c1ccncc1 | 11% |
| NC(Cc1ccccc1)C(=O)O (configuration not stated) | -7.45% |
| C=O | 11.1% |
| CC1CCCC(C)N1NC(=O)c1ccc(Cl)c(S(N)(=O)=O)c1 (configuration not stated) | 2.57% [at 20.6 µM] |
| NC[C@H]1O[C@H](O[C@H]2[C@H](O)[C@@H](O[C@H]3O[C@H](CO)[C@@H](O)[C@H](N)[C@H]3O)[C@H](N)C[C@@H]2N)[C@H](O)[C@@H](O)[C@@H]1O | 4.88% [at 20.6 µM] |
| CCCOC(=O)c1ccccc1O | -17.7% |
| CCCCC/C=C\C/C=C\C/C=C\CCCCC(=O)O | 8.99% |
| CC(=NCc1ccccc1)c1ccccc1O | 0.822% |
| CCCCCCCCCCCCCCCCCC(=O)OC[C@@H](O)[C@H]1OC[C@H](O)[C@H]1O | -3.85% |
| NC(=O)CC[C@@H]1NC(=O)[C@H](Cc2ccccc2)NC(=O)[C@H](Cc2ccc(O)cc2)NC(=O)[C@@H](N)CSSC[C@@H](C(=O)N2CCC[C@H]2C(=O)N[C@@H](CCCN=C(N)N)C(=O)NCC(N)=O)NC(=O)[C@H](CC(N)=O)NC1=O | 15.6% |
| NCCC[C@H](N)CC(=O)N[C@H]1CNC(=O)[C@H]([C@H]2C[C@H](O)NC(N)=N2)NC(=O)/C(=C/NC(N)=O)NC(=O)[C@H](CO)NC(=O)[C@H](CO)NC1=O (β3hOrn-[Dap]SS[ΔAla(Z-3-ureido)][X5]; lactam 1-C) | 9.48% |
| O=c1[nH]c(=O)n([C@H]2C[C@H](O)[C@@H](CO)O2)cc1/C=C/Br | 8.46% |
| C[C@@H]1C/C=C/C=C/C=C/C=C/[C@H](O[C@@H]2O[C@H](C)[C@@H](O)[C@H](N)[C@@H]2O)C[C@@H]2O[C@](O)(C[C@@H](O)C[C@H]3O[C@@H]3/C=C/C(=O)O1)C[C@H](O)[C@H]2C(=O)O | 2.63% |
| CN1CCC(OC(=O)C(Oc2ccc(Cl)cc2)Oc2ccc(Cl)cc2)CC1 | -11.1% |
| CCCc1ccc(C(=O)O)cc1 | 9.32% |

| SMILES | activity change, negative = inhibition |
| --- | --- |
| CNC(=O)OCc1cccc(COC(=O)NC)n1 | 3.71% |
| Cc1ccc(S(=O)(=O)NCl)cc1 | 2.44% |
| CNC(=O)C[C@@H](N)C(=O)N[C@@H](C(=O)N[C@@H]1C(=O)N2[C@@H]1SC(C)(C)[C@@H]2C(=O)O)c1ccc(O)cc1 | 10.1% |
| CC(C)O | 0.333% |
| CN1C(=O)OC(C)(C)C1=O | 16.5% [at 20.6 µM] |
| O=P(O)(O)OC[C@H](O)CO | -2.64% |
| CC[C@@]1([C@@H]2O[C@@H]([C@H]3O[C@@](O)(CO)[C@H](C)C[C@@H]3C)C[C@@H]2C)CC[C@H]([C@]2(C)CC[C@]3(C[C@H](O)[C@@H](C)[C@@H]([C@@H](C)[C@@H](OC)[C@H](C)C(=O)O)O3)O2)O1 (stereo in doubt) | -23.4% |
| O=C(O)COc1ccc(CCNS(=O)(=O)c2ccccc2)s1 | -20.1% |
| CCCCC/C=C\CCC(=O)N[C@H]1[C@H](Oc2c3cc4cc2Oc2ccc(cc2Cl)[C@@H](O[C@@H]2O[C@H](CO)[C@@H](O)[C@H](O)[C@H]2NC(C)=O)[C@@H]2NC(=O)[C@H](NC(=O)[C@@H]4NC(=O)[C@H]4NC(=O)[C@@H](Cc5ccc(c(Cl)c5)O3)NC(=O)[C@H](N)c3ccc(O)c(c3)Oc3cc(O)cc4c3)c3ccc(O)c(c3)-c3c(O[C@H]4O[C@H](CO)[C@@H](O)[C@H](O)[C@@H]4O)cc(O)cc3[C@@H](C(=O)O)NC2=O)O[C@H](CO)[C@@H](O)[C@@H]1O | 0.426% [at 20.6 µM] |
| C[C@H](O)CN(C)C | -2.45% |
| O=C(NNCS(=O)(=O)O)c1ccncc1 | -16% |
| C[C@H]1[C@@H](OC(=O)CCC(=O)O)O[C@@H]2OC3(C)CC[C@H]4[C@H](C)CC[C@@H]1[C@@]24OO3 | -2.41% |
| CCN(CC)C(=S)S | -2.66% |
| C=CCCCCCCCCC(=O)OC | 2.88% |
| CC(C)CN(C[C@@H](OP(=O)(O)O)[C@H](Cc1ccccc1)NC(=O)O[C@H]1CCOC1)S(=O)(=O)c1ccc(N)cc1 | 12.9% |
| O=C[C@H](O)[C@@H](O)[C@@H](O)[C@H](O)CO | 0% |
| C[C@H](CCC(=O)O)[C@H]1CC[C@H]2[C@@H]3[C@H](O)C[C@@H]4C[C@H](O)CC[C@]4(C)[C@H]3C[C@H](O)[C@]12C | 9.77% |
| CCCCC[C@H](O)/C=C/[C@H]1[C@H](O)CC(=O)[C@@H]1C/C=C\CCCC(=O)O | -6.22% |
